These results are taken from PubChem BioAssay (NCATS).

Results filed as inconclusive are left out. Active and inactive are the calls of the source. The call rests on the fitted dose curve; in most records, active means well fitted curve in either direction with a large enough effect (not every such curve was filed as active); inconclusive means small, poorly fitted or top-dose-only effect, or another doubt; inactive means flat fitted curve, though single readings scatter.

This test deals with Mitogen-activated protein kinase 10 (Mus musculus) (UniProt Q61831). Briefly: JNK3 AlphaScreen Assay (AID 530).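 Further: kinase came from lysate of stimulated human HepG2 cells.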 Conditions: JNK3 lysate, c-Jun phosphorylation; series mostly up to 57.1 µM. The source says:
NIH Chemical Genomics Center [NCGC]
NIH Molecular Libraries Screening Centers Network [MLSCN]
The c-jun N-terminal kinase (JNK) family are serine/threonine protein kinases that phosphorylate c-jun, a component of the transcription factor […] (AP-1). JNK kinases are members of the mitogen-activated protein kinase family including the extracellular regulated kinases and p38 kinases. Three JNK genes (JNK 1, 2, and 3) have been identified in humans so far. JNK1 and JNK2 have a broad distribution and JNK3 is primarily found in neuronal tissues and cardiac myocytes.
JNK3 has been under consideration as a target for the treatment of neurodegenerative disorders. […] JNK pathway is also involved in pathological process in a mouse model of Parkinson's disease (Xia et al., 2001).
Given these potential tissue distributions and links to neuroprotection, JNK3 inhibitors should provide useful investigational tools to study the role of this kinase in several diseases including, arthritis, stroke, myocardial infarction, ischemic injury and Parkinson's disease.
A homogeneous AlphaScreen is developed to measure the activity of JNK3. AlphaScreen is a two bead-based proximity-dependent chemical energy transfer luminescent assay platform. The phosphorylation of a biotinylated c-jun substrate by JNK3 can be detected with an antibody raised against phosphorylated c-jun. This process brings streptavidin donor beads and Protein-A acceptor beads to within a proximity range of <200 nm, and subsequently lead a chemical luminescent reaction upon exciting donor beads with 680 nm laser excitation light. Inhibition of JNK3 activity by small molecules and subsequent decrease in the antibody binding to biotinylated c-jun could attenuate or abolish this chemical luminescent reaction.
Yang DD, Kuan CY, Whitmarsh AJ, Rincon M, Zheng TS, Davis RJ, Rakic P and Flavell RA (1997) Absence of excitotoxicity-induced apoptosis in the hippocampus of mice lacking the Jnk3 gene. Nature 389:865-870. [PMID: 9349820]
Herdegen T, Claret FX, Kallunki T, Martin-Villalba A, Winter C, Hunter T, and Karin M (1998) Lasting N-terminal phosphorylation of c-Jun and activation of c-Jun N-terminal kinases after neuronal injury. J.Neurosci. 18:5124-5135. [PMID: 9651196]
Xia XG, Harding T, Weller M, Bieneman A, Uney JB and Schulz JB (2001) Gene transfer of the JNK interacting protein-1 protects dopaminergic neurons in the MPTP model of Parkinson's disease. Proc.Natl.Acad.Sci.U.S.A. 98:10433-10438.
NCGC Assay Protocol Summary:
GST-cJun (1-79) (Stratagene, La Jolla CA, #205145) was biotnylated by PerkinElmer (PerkinElmer-BioSignalInc. Montreal, Canada) and was detectable by the streptavidin Donor beads. Anti-(phospho)cJun (Ser73) antibody was from UpState (Charlottesvilles, VA, #06-659). JNK3-containing lysates were generated from HepG2 cells and pre-activated by interleukin1-beta and tumor necrosis factor alpha. All reagents were stored at -20 C before using. Phosphorylated biotinylated-GST-cJun was recognized by Anti-(phospho)cJun (Ser73) antibody and this process brings acceptor and donor beads together. Therefore JNK3 phosphorylation of cJun can be measured by Alpha reading by EnVision (PerkinElmer, Boston, MA).
The composition of kinase buffer was (in mM) 20 tris- HCl (pH 7.6) 10 MgCl2, 1 DTT, and 0.1 Na3VO4 and 0.01% Tween-20. Beads were diluted in detection buffer containing (in mM) 20 tris-HCl (pH 7.7), 20 NaCl and 80 EDTA and 0.3% BSA. The assay was performed at room temperature. All compounds were screened as titrations from 0.6 nM to 46 uM final concentration. The assay was performed in 1536-well format (white solid bottom and untreated) as follows:
Sequence,Parameter,Value,Description
1,Reagent,3 uL,Biotin-GST-cJun, Anti-(phospho)cJun and pre-activated JNK3-containing lysates
2,Compound,23 nL,Final concentration was 0.6nM to 46uM
3,Time,15 minutes,Room Temperature
4,Reagent,1 uL,ATP final concentration 10uM
6,Reagent,0.5 uL,2ng/well bead mixture
[…]
(In Alpha technology, singlet oxygen from a donor bead excites a nearby acceptor bead.)
Consider `C[C@@H](C(=O)Nc1ccc2ccccc2c1)[C@H]1C[C@]1(C)[C@H](NC(=O)c1ccccc1)c1ccccc1`, for which the outcome was inactive.
With `COC(=O)c1ccc(C(/C=C/[C@@H](C)C(=O)N[C@H](C)CO)NC(=O)OCc2ccccc2)cc1` (stereo not given in full) the entry was “inactive”; with `COC(=O)[C@@]1(Cc2ccc(OC)cc2)[C@H]2c3cc(C(=O)N4CCCC4)n(Cc4cc(F)c(F)c(F)c4)c3C[C@H]2CN1C(=O)c1ccccc1`, “inactive”.
As to `C[C@@H](C(=O)N[C@@H](CO)Cc1ccccc1)[C@H]1C[C@]1(C)[C@H](NC(=O)OCc1ccccc1)c1ccccc1`, the outcome was inactive.
As for `CNC(=O)[C@H](C)/C=C/C(NC(=O)OCc1ccccc1)c1ccc(C(=O)OC)cc1` (stereo not given in full), the entry is “inactive”.
With `COC(=O)[C@@]1(Cc2ccc(F)cc2)[C@H]2c3cc(C(=O)N(C)C)n(CCO)c3C[C@H]2CN1C(=O)c1ccccc1` the entry was “inactive”; with `COC(=O)c1ccc(C(/C=C/[C@@H](C)C(=O)NCCc2c[nH]c3ccccc23)NC(=O)OCc2ccccc2)cc1` (stereo not given in full), “inactive”.
Turning to `C[C@]1(C(=O)NCCCNc2ncc(C(F)(F)F)cc2Cl)C=C[C@@H](Cc2ccccc2)N1C(=O)c1ccccc1`, the call was inactive.
As for `COC(=O)[C@@]1(Cc2ccc(F)cc2)[C@H]2c3cc(C(=O)N(C)C)n(CCN4CCOCC4)c3C[C@H]2CN1C(=O)c1ccccc1`, the result was inactive.
With `COC(=O)c1ccc(C(/C=C/[C@@H](C)C(=O)NCc2ccc(OC)c(O)c2)NC(=O)OCc2ccccc2)cc1` (stereo not given in full) the entry was “inactive”; with `CCc1c2c(nc3ccc(OC)cc13)OC(C)C2` (stereo not given), “inactive”.
As for `CC(=O)N1CC=CC1(CC(C)C)C(=O)NCc1ccccn1` (stereo not given), the entry is “inactive”.
As for `CC1(C(=O)NCCCNc2ncc(C(F)(F)F)cc2Cl)C=CC2(CCCCC2)N1C(=O)c1ccccc1` (stereo not given), the entry is “inactive”.
`COC(=O)[C@@]1(Cc2ccccc2)[C@H]2c3cc(C(=O)N(C)C)n(Cc4ccc(O)c(OC)c4)c3C[C@H]2CN1C(=O)c1ccccc1`: the compound was classed as inactive.
With `CC(Cc1ccccc1)C(=O)N(C)Cc1ccccc1` (stereo not given) the entry was “inactive”; with `COCCNC(=O)[C@H](C)/C=C/C(NC(=O)OCc1ccccc1)c1ccc(C(=O)OC)cc1` (stereo not given in full), “inactive”.
On to `Cc1nn(-c2ccccc2)nc1CNC(=O)C(C)Cc1ccccc1` (stereo not given), for which the outcome was inactive.
With `COC(=O)[C@@]1(Cc2ccc(OC)cc2)[C@H]2c3cc(C(=O)N(C)C)n(CCc4ccc(OC)c(Br)c4)c3C[C@H]2CN1C(=O)c1ccccc1` the entry was “inactive”; with `CCCCNC(=O)C(c1ccc(OCC(=O)OC)c(C(=O)OC)c1)N(Cc1ccccn1)C(=O)CCCCCN1C(=O)NC(c2ccc(-c3ccccc3)cc2)C(C(=O)OCc2ccccc2)=C1C` (stereo not given), “inactive”; with `COC(=O)CNC(=O)[C@@]1(C)C=C[C@@H](Cc2ccccc2)N1C(=O)OC`, “inactive”.
With `COC(=O)[C@@]1(Cc2ccc(OC)cc2)[C@H]2c3cc(C(=O)N4CCCC4)n(Cc4ccsc4Br)c3C[C@H]2CN1C(=O)c1ccccc1` the entry was “inactive”; with `COC(=O)[C@@]1(Cc2ccc(OC)cc2)[C@H]2c3cc(C(=O)N(C)C)n(Cc4ccc(Cl)c(C(F)(F)F)c4)c3C[C@H]2CN1C(=O)c1ccccc1`, “inactive”.
As for `COC(=O)c1ccc(C(NC(=O)OCc2ccccc2)/C(=C/[C@@H](C)C(=O)NCc2ccc(OC)c(O)c2)c2cccnc2)cc1` (stereo not given in full), the entry is “inactive”.
For the compound `COC(=O)c1ccc(C(NC(=O)OCc2ccccc2)/C(=C/[C@@H](C)C(=O)NCc2cc(C)on2)c2cccnc2)cc1` (stereo not given in full), the outcome was inactive.
Regarding `COC(=O)[C@@]1(Cc2ccc(OC)cc2)[C@H]2c3cc(C(=O)N(C)C)n(C)c3C[C@H]2CN1C(=O)c1ccccc1`, the result was inactive.
As for `COC(=O)CNC(=O)C1(C)C=CC2(CCCCC2)N1C(C)=O` (stereo not given), the entry is “inactive”; as for `COC(=O)[C@@]1(Cc2ccc(OC)cc2)[C@H]2c3cc(C(=O)N4CCCC4)n(CCF)c3C[C@H]2CN1C(=O)c1ccccc1`, “inactive”.
As for `C[C@@H](C(=O)Nc1ccc2ccccc2c1)[C@H]1C[C@]1(C)[C@H](NC(=O)c1cccnc1)c1ccccc1`, the entry is “inactive”; as for `COC(=O)c1ccc(C(NC(=O)OCc2ccccc2)/C(F)=C/[C@@H](C)C(=O)NCc2cc(C)on2)cc1` (stereo not given in full), “inactive”; as for `COC(=O)[C@@]1(Cc2ccccc2)[C@H]2c3cc(C(=O)N(C)C)n(CCO)c3C[C@H]2CN1C(=O)c1ccccc1`, “inactive”.
As for `O=C1C(Cl)=C(NC2CCc3ccccc32)C(=O)c2ncccc21` (stereo not given), the entry is “inactive”; as for `CC(C)NC(=O)[C@H]1C[C@@H]1[C@H](NC(=O)OCc1ccccc1)c1ccccc1`, “inactive”; as for `COC(=O)c1ccc(C(NC(=O)OCc2ccccc2)/C(I)=C/[C@@H](C)C(=O)NCc2ccc(C)o2)cc1` (stereo not given in full), “inactive”.
As to `COC(=O)c1ccc(C(NC(=O)OCc2ccccc2)/C(C)=C/[C@@H](C)C(=O)NCc2cc(F)cc(F)c2)cc1` (stereo not given in full), the result was inactive.
For `C[C@@H](C(=O)N[C@@H](CO)Cc1ccccc1)[C@@H]1C[C@@]1(C)[C@@H](NC(=O)OCc1ccccc1)c1ccccc1`, the call was inactive.
As to `COC(=O)c1ccc(C(NC(=O)OCc2ccccc2)/C(C)=C/[C@@H](C)C(=O)N(C)Cc2cccnc2)cc1` (stereo not given in full), the compound was called inactive.
With `CCCCNC(=O)C(c1ccc(OCC(=O)OC)c(C(=O)OC)c1)N(CCOC)C(=O)CCCCCN1C(=O)NC(c2ccc(-c3ccccc3)cc2)C(C(=O)OCc2ccccc2)=C1C` (stereo not given) the entry was “inactive”.
As for `COC(=O)[C@@]1(Cc2ccc(OC)cc2)[C@H]2c3cc(C(=O)N4CCCC4)n(Cc4ccc(S(C)(=O)=O)cc4)c3C[C@H]2CN1C(=O)c1ccccc1`, the entry is “inactive”; as for `COC(=O)[C@@]1(Cc2ccc(OC)cc2)[C@H]2c3cc(C(=O)N(C)C)n(Cc4ccc(S(C)(=O)=O)cc4)c3C[C@H]2CN1C(=O)c1ccccc1`, “inactive”; as for `COC(=O)[C@@]1(Cc2ccc(F)cc2)[C@H]2c3cc(C(=O)N4CCCC4)n(Cc4cc(F)cc5c4OCOC5)c3C[C@H]2CN1C(=O)c1ccccc1`, “inactive”.
